According to PubChem BioAssay AID1063 (University of Pittsburgh Molecular Library Screening Center, 2008):
In all, about 200,000 compounds went through this assay and about 18,000 (9%) were called active. Only a selection was taken, and actives are over-represented in it overall. Unmarked numbers belong to inactive results. Cut-off read from the data, not from the text of the source: active = inhibition above about 50%; inactive = the rest.

Experiment: antileishmanial activity against promastigotes – primary screen (AID 1063);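 note: promastigotes grown with compound for 44 hours at 28 °C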
Conditions: Leishmania major promastigotes, resazurin fluorescence viability; at 10 µM; active compounds read high

SMILES | inhibition
C=CCn1cc(C(=O)NCc2ccc(Cl)cc2)c(=O)c2cc(S(=O)(=O)N(CC)CC)ccc21 | 13.9%
O=[N+]([O-])c1ccccc1N/N=C1\CCc2ccccc21 | -1.95%
O=C(Nc1cccc2ncccc12)C(Cl)(Cl)Cl | -0.02%
CNC(=S)N/N=C/c1ccc(N2CCOCC2)s1 | 90.2% (active)
O=C1OC(/C=C/c2ccccc2)=NC/1=C/c1ccco1 | -4.68%
CCn1cc(CNC(=O)c2cc([N+](=O)[O-])c(C)c([N+](=O)[O-])c2)cn1 | 18.8%
CCOc1ccc(CCN2C(=O)c3cccnc3C2=O)cc1OCC | -10.8%
O=C(Nc1ccc(N2CCN(C(=O)c3cccs3)CC2)cc1)c1cccnc1Cl | 16.4%
CCc1ccc(NC(=O)c2ccc(Cn3cc([N+](=O)[O-])cn3)cc2)cc1 | -3.55%
O=C(NNC(=S)NC(=O)c1cn(-c2ccccc2)nc1-c1ccccc1)c1ccncc1 | 54.9% (active)
CCSc1nc(C)c(CCOc2cccc(C)c2)c(=O)[nH]1 | -3.36%
COCCCNC(=O)CNC(=S)N(Cc1cc(OC)c(OC)c(OC)c1)C1CCCC1 | -3.29%
O=C(NCc1ccc(F)cc1)C(c1ccccc1)N(C(=O)c1csnn1)C1CC1 (stereo not given) | -1.88%
O=C(N/N=C/c1ccco1)c1ccc(C(=O)N/N=C/c2ccco2)o1 | -1.3%
CC(Sc1nnnn1C)C(=O)NC(=O)NC1CCCCC1 (stereo not given) | -2.91%
Oc1ccc(/C=N/Nc2ccc(C(F)(F)F)cn2)cc1O | 95.4% (active)
Cc1ccc(N(Cc2ccc(C(=O)Nc3ccccc3C(=O)NCc3ccco3)cc2)S(C)(=O)=O)cc1C | 61.3% (active)
N#C/C(C(=S)Nc1ccccc1)=C1/NN=C(N2CCOCC2)N1c1ccccc1 | 4.1%
Cc1ccc(-c2nn(-c3ccccc3)cc2CN(Cc2ccccc2)C(=O)CCC(=O)O)o1 | -2.65%
Cc1cccc(OCC(=O)Nc2ccccc2F)c1 | 8.74%
N#Cc1ccc(C(c2nnnn2CCc2ccccc2)N2CCCCCC2)cc1 (stereo not given) | 16.3%
CCn1ccnc1CN1CCCC(C(=O)c2ccc3c4c(cccc24)CC3)C1 (stereo not given) | 40%
O=C(CC1SC(=Nc2ccccc2F)N(CCN2CCOCC2)C1=O)Nc1ccc(F)cc1F (stereo not given) | 50.8% (active)
COc1ccccc1NC(=O)CCSc1nnc(-c2ccc(O)cc2)o1 | -3.54%
Cc1cccc(C(=O)Nc2ccccc2C(=O)NCc2cccnc2)c1 | -3.01%

SMILES | inhibition
Cc1ccc(C(NC(=O)N2CCCC2)C(Cl)(Cl)Cl)cc1F (stereo not given) | -2.3%
COc1cc(/C=C2/C(=O)ON=C2C)ccc1OCc1cccc(F)c1 | 53.5% (active)
Cn1c(=O)c(=O)n(C)c2cc(S(=O)(=O)NCCc3ccccc3)ccc21 | 18.8%
COc1ccc(NC(=O)COC(=O)c2ccncc2)c(OC)c1 | -3.38%
Cc1ccccc1OCC(=O)Nc1ccc(N2CCN(C(=O)C(C)C)CC2)c(Cl)c1 | 40.7%
COc1ccc2c(c1OC)C(=O)OC2c1c(O)nc(SC)n(-c2ccccc2)c1=O (stereo not given) | -6.91%
Oc1ccc(Br)cc1C=Nc1ccc2[nH]ncc2c1 | -4.98%
Cc1cc(C(F)F)n2nc(C(=O)Nc3ccc(S(=O)(=O)NC45CC6CC(CC(C6)C4)C5)cc3)nc2n1 | 99% (active)
Cc1nccn1CCCNC(=O)CC1C(=O)NCCN1Cc1ccc(Cl)c(F)c1 (stereo not given) | 5.03%
O=C(NCc1cccnc1)c1cccnc1Sc1ccc(Cl)cc1 | 84.6% (active)
COc1ccc(CCCc2nnc(SCc3nc4ccccc4c(=O)[nH]3)n2C)cc1 | -4.22%
Cc1ccccc1Nc1nc(N)nc(CSc2ccccc2)n1 | 58.8% (active)
C=CCNc1nnc(C)c2ccccc12 | 8%
CCn1c(CSCc2c(Cl)cccc2Cl)n[nH]c1=S | 81.2% (active)
Oc1ccc(-c2nncn2-c2ccccc2)cc1 | -8.74%
CCCOc1cc(C)c(S(=O)(=O)n2nnc3ccccc32)cc1C | -5.25%
CCOc1cc(NC(=S)NCCCN(C)C)c(OCC)cc1NC(=O)C1CC1 | -0.62%
Cn1cccc1-c1nc2ccccc2n1C | 6.87%
CC(C)(C)c1ccc(/C=C/C(=O)NC2CCS(=O)(=O)C2)cc1 (stereo not given) | 0.12%
Cc1ccc(-c2nn(-c3ccccc3)cc2/C=C/C(=O)Nc2cccc(S(N)(=O)=O)c2)cc1 | -2.89%
CC1=CC(C)(C)Nc2ccc(OC(=O)C(Cc3ccccc3)N3C(=O)C4CCCCC4C3=O)cc21 (stereo not given) | 65.6% (active)
O=C1CC(c2cccc(F)c2)C2=C(CCCC2=O)N1 (stereo not given) | -5.73%
Cc1cccc(N2CCN(C(c3ccccc3)c3nnnn3CC3CCCO3)CC2)c1C (stereo not given) | 75.9% (active)
Cc1ccc(N(C(=O)c2sc(C)nc2C)C(C(=O)NC(C)(C)C)c2ccncc2)cc1 (stereo not given) | -0.8%
CC(C)(C)NC(=O)CN(C(=O)c1ccc(Cl)nc1)c1cccc2ccccc12 | 31.5%
